# Inconclusive results are not listed. Activity calls are given as the source filed them. Cut-off read from the data, not from the text of the source, unless noted: active = inhibition above about 80%; inactive = the rest.
# Columns and labels:
# [1] = viability loss in pontine glioma line – cell-based, SU-DIPG-XVII, MIPE5.0, CellTiter-Glo, qHTS, dose response (AID 1347060; cut-off not given, nearly all actives have AC50 up to about 26 µM); details: CellTiter-Glo ATP luminescence
# [2] = viability loss in pontine glioma line – cell-based, SU-DIPG-XIII, MIPE4.0, CellTiter-Glo, qHTS, dose response (AID 1347061; cut-off not given, nearly all actives have AC50 up to about 37 µM;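 note: cells exposed to compound for 48 hours before readout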); details: CellTiter-Glo ATP luminescence
# [3] = viability loss in pontine glioma line – cell-based, JHH-DIPG-1, MIPE4.0, CellTiter-Glo, qHTS, dose response (AID 1347062; cut-off not given, nearly all actives have AC50 up to about 27 µM); details: JHH-DIPG-1 viability, CellTiter-Glo ATP luminescence
# [4] = viability loss in pontine glioma line – cell-based, SU-DIPG-IV, MIPE4.0, CellTiter-Glo, qHTS, dose response (AID 1347063; cut-off not given, nearly all actives have AC50 up to about 30 µM;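 note: compound exposure lasted 48 hours before the viability readout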); details: CellTiter-Glo ATP luminescence
# [5] = viability loss in pontine glioma line – cell-based, SU-DIPG-XIII, MIPE5.0, CellTiter-Glo, qHTS, dose response (AID 1347064; cut-off not given, nearly all actives have AC50 up to about 23 µM); details: CellTiter-Glo ATP luminescence
# [6] = viability loss in pontine glioma line – cell-based, SU-DIPG-XXV, MIPE5.0, CellTiter-Glo, qHTS, dose response (AID 1347065; cut-off not given, nearly all actives have AC50 up to about 26 µM;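 note: cells exposed to compound for 48 hours before ATP readout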); details: CellTiter-Glo ATP luminescence
# [7] = growth inhibition of DIPG cells – cell-based, MIPE4.0 library, CellTiter-Glo luminescence, qHTS (AID 1347066; cut-off not given, nearly all actives have AC50 up to about 30 µM;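 note: cells exposed to compound for 48 hours before readout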); details: SU-DIPG-VI viability, CellTiter-Glo ATP luminescence
# [8] = JHH-DIPG-1 glioma cell viability, MIPE5.0 library, CellTiter-Glo luminescence, qHTS (AID 1347067; cut-off not given, nearly all actives have AC50 up to about 26 µM;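 note: cells exposed to compound for 48 hours before readout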); details: JHH-DIPG-1 glioma viability, CellTiter-Glo ATP luminescence
# [9] = growth inhibition of DIPG cells – cell-based, MIPE5.0 library, qHTS (AID 1347068; cut-off not given, nearly all actives have IC50 up to about 30 µM); details: SU-DIPG-XXV viability
# [10] = viability loss with induced miR-34 in A549 – imaging, A549 dox-inducible miR-34, nuclei and caspase counts, primary screen (AID 1347080;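 active = compounds whose cell count with miR-34 switched on is under 0.7 times the count with it off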); details: A549 miR-34 inducible, Hoechst nuclei count, 48 h
# [11] = MELAS cybrid and Rieske KO viability enhancers – cell-based, MELAS cybrids, Rieske KO mouse fibroblasts, CellTiter-Glo, primary screen (AID 1508586;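 active = mean z-score across replicates of 1.96 or higher in either the MELAS or the Rieske mutant cell line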;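 note: z relative to plate mean and SD of compound and empty wells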); details: low glucose
# [12] = system: Hepatitis C virus NS3 helicase; assay: blockers of NS3h binding to ssDNA – biochemical, fluorescence polarization, LOPAC1280 library, primary screen (AID 687035; in the data active = inhibition above about 37%); details: Purified HCV NS3 helicase, Cy5-dT15 ssDNA binding fluorescence polarization; stronger effect = higher value; concentration not given here
# [13] = compounds altering Cy5-DNA-NS3h complex signal – biochemical, LOPAC1280, artefact control for HCV NS3 helicase inhibitor project (AID 687037; call rule not given here); details: Cy5-DNA-NS3h complex fluorescence interference counterscreen
# [14] = system: Aerobactin synthetase IucA (Klebsiella pneumoniae, hypervirulent); assay: biochemical IucA inhibition screen of LOPAC library by absorbance (AID 1346212; call rule not given here;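 note: 100% = no compound wells and 0% = no enzyme wells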); details: IucA enzyme assay, absorbance (OD) readout; stronger effect = lower value;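 tested at 8 µM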
# [15] = compounds altering circadian rhythm period length – cell-based, LOPAC library, luminescence reporter (AID 2774; call rule not given here;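 note: values are relative to mean of DMSO wells on each plate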); details: circadian reporter cells, at 7 µM, actives lie on both sides
# [16] = growth inhibition, single agent or in combination, cell-based, chromothripsis tumors, cisplatin or BGB combos (AID 1671449); details: LFS_MB_P medulloblastoma cells;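 note: cells exposed for 96 hours; 0% = vehicle DMSO and 100% = killing by high DMSO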
# [17] = growth inhibition, single agent and combos, cell-based, chromothripsis tumors, cisplatin or BGB combos (AID 1671450); details: HDN33 neuroblastoma cells, stronger effect = higher value;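 note: cells exposed to compound for four days; 0% = vehicle DMSO and 100% = cell killing by high DMSO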
# [18] = growth inhibition, single agents and combos, ICB984, cell-based, cisplatin or BGB combos, synergistic combos for chromothripsis tumors (AID 1671451; call rule not given here;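 note: cells exposed for 96 hours before readout; 0% = vehicle DMSO and 100% = killing by high DMSO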); details: ICB984 medulloblastoma cells, drug combinations, stronger effect = higher value
# [19] = growth inhibition, single agents and combos, LFS_MB_1R, cell-based, cisplatin or BGB combos, synergistic combos for chromothripsis tumors (AID 1671452); details: LFS_MB_1R medulloblastoma cells, stronger effect = higher value;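 note: cells exposed for 96 hours before readout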
# [20] = growth inhibition, single agents and combos, HTB85, cell-based, BGB or cisplatin IC20 combos, synergistic combos for chromothripsis tumors (AID 1671453); details: HTB85 osteosarcoma cells, drug combinations, stronger effect = higher value;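 note: cells exposed for 96 hours before readout; 0% = vehicle DMSO and 100% = high DMSO killing control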
# [21] = growth inhibition, single agents and combos, CRL2098, cell-based, BGB or cisplatin IC20 combos, synergistic combos for chromothripsis tumors (AID 1671454); details: CRL2098 osteosarcoma cells, drug combinations, stronger effect = higher value;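 note: cells exposed for 96 h before readout; 0% = vehicle DMSO and 100% = killing by high DMSO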
# [22] = growth inhibition, single agents and combos, HD-MB03, cell-based, BGB or cisplatin IC20 combos, synergistic combos for chromothripsis tumors (AID 1671455; in the data active = inhibition above about 83%;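 note: 0% = vehicle DMSO and 100% = high DMSO as cytotoxic control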); details: HD-MB03 medulloblastoma cells, stronger effect = higher value
# [23] = growth inhibition, single agents and combos, UWB1.289, cell-based, BGB or cisplatin combos, synergistic combos for chromothripsis tumors (AID 1671456); details: UWB1.289 ovarian carcinoma cells, stronger effect = higher value;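 note: cells exposed to compound for four days; 0% = vehicle DMSO and 100% = killing by high DMSO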
# [24] = growth inhibition, single agents and combos, LFS_MB_2R, cell-based, cisplatin combos, synergistic combos for chromothripsis tumors (AID 1671457); details: LFS_MB_2R medulloblastoma cells, stronger effect = higher value;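 note: cells exposed to compound for four days before readout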
# [25] = growth inhibition, MDA-MB-436, cell-based, BGB or cisplatin combos, synergistic combos for chromothripsis tumors (AID 1671458; call rule not given here;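 note: cells exposed for 96 hours; 0% = vehicle DMSO and 100% = killing by high DMSO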); details: MDA-MB-436 breast carcinoma growth inhibition, drug combinations, stronger effect = higher value
# [26] = UWB1.289_BRCA1 ovarian cancer growth, cell-based, BGB or cisplatin combinations (AID 1671459); details: UWB1.289 BRCA1 ovarian carcinoma, drug combinations, stronger effect = higher value
# [27] = drug combination toxicity in non-malignant astrocytes – cell-based, BGB or cisplatin IC20 combos, cytotoxicity control for chromothriptic childhood tumor combination screen (AID 1671460); details: Human astrocytes, viability inhibition, drug combinations, at 0.5 µM, stronger effect = higher value;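 note: cells exposed to compounds for 96 hours before viability readout; 0% = vehicle and 100% = killing control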
# [28] = BT084 cell growth, single and combined drugs, ICGC_MB145, cisplatin and BGB IC40 combos (AID 1671461); details: BT084 medulloblastoma cells, drug combinations, stronger effect = higher value;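 note: cells exposed to drugs for 96 hours; 0% = vehicle DMSO and 100% = high DMSO full killing control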
# [29] = RCMB18 cell growth, single agent and combined, cisplatin and BGB IC40 combos (AID 1671462); details: RCMB18 medulloblastoma cells, stronger effect = higher value;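 note: cells exposed to compound for four days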
# [30] = CRL1545 cell growth, single agent and combined, cisplatin and BGB IC20 combos (AID 1671464); details: CRL1545 osteosarcoma cells, stronger effect = higher value;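 note: cells exposed to compound for 96 hours before readout; 0% = vehicle DMSO and 100% = high DMSO killing control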
# [31] = measured here: combination with BGB IC40, at 0.05 µM
# [32] = measured here: with BGB IC20 combination, at 0.5 µM
# [33] = measured here: with cisplatin IC20 combination, at 0.5 µM
# [34] = measured here: combination with cisplatin, at 0.5 µM
# [35] = measured here: combination with cisplatin, at 5 µM
compound,measurement,setting,value
CC1(C)CC(O)CC(C)(C)N1O,outcome,[1],inactive
same,outcome,[2],inactive
same,outcome,[3],inactive
same,outcome,[4],inactive
same,outcome,[5],inactive
same,outcome,[6],inactive
same,outcome,[7],inactive
same,outcome,[8],inactive
same,outcome,[9],inactive
same,fold change,"[10]; stronger effect = lower value, cell number ratio, induced over uninduced",0.97 (inactive)
same,fold change,[10]; measured here: relative caspase fold change +Dox/-Dox,0.416
same,cell count,"[10]; measured here: total cells with miR-34 induction, stronger effect = lower value",7440
same,cell count,[10]; measured here: total cells without miR-34 induction,7670
same,z-score,"[11]; MELAS cybrid survival, CellTiter-Glo 48 h, stronger effect = higher value",-0.227 (inactive)
same,z-score,"[11]; Rieske KO mouse fibroblast survival, CellTiter-Glo 72 h",-0.223
O=C(Oc1ccc([N+](=O)[O-])cc1)N1CCN(Cc2cccc(Oc3ccccc3)c2)CC1,outcome,[1],inactive
same,AC50,[2],11.8 µM (active)
same,outcome,[3],inactive
same,outcome,[5],inactive
same,outcome,[6],inactive
same,outcome,[7],inactive
same,outcome,[8],inactive
C=CCN(C1=NCCN1)c1c(Cl)cccc1Cl,inhibition,[12],-4% (inactive)
same,fluorescence ratio (interference),[13],1 (inactive)
same,remaining activity,[14],95.7% (inactive)
O=C(O)c1cc[c]([Hg][Cl])cc1,period change,[15],0.155 h (inactive)
same,inhibition,[12],-5% (inactive)
same,fluorescence ratio (interference),[13],1 (inactive)
same,remaining activity,[14],-1.2% (active)
CN(C)NC(=O)CCC(=O)O,outcome,[1],inactive
same,outcome,[2],inactive
same,outcome,[3],inactive
same,outcome,[4],inactive
same,outcome,[5],inactive
same,outcome,[7],inactive
same,outcome,[8],inactive
same,outcome,[9],inactive
same,inhibition,"[16]; at 0.5 µM, stronger effect = higher value",-0.95% (inactive)
same,inhibition,"[16]; measured here: combination with BGB IC20, at 0.005 µM",-31%
same,inhibition,"[16]; measured here: combination with BGB IC40, at 0.005 µM",-30.2%
same,inhibition,[16]; [31],-24.7%
same,inhibition,"[16]; measured here: combination with cisplatin, at 0.5 µM, stronger effect = higher value",2.21%
same,inhibition,"[16]; measured here: combination with cisplatin, at 5 µM, stronger effect = higher value",-34.9%
same,inhibition,"[17]; BGB combo, at 5 µM",-23.5%
same,inhibition,[17]; at 0.5 µM,-21.4% (inactive)
same,inhibition,"[17]; cisplatin combo, at 5 µM",-14%
same,inhibition,[17]; [32],-37.1%
same,inhibition,[17]; [33],-10.8%
same,inhibition,"[17]; single agent, at 5 µM",-11.1%
same,inhibition,"[18]; BGB IC20 combo, at 0.005 µM",-38.4%
same,inhibition,"[18]; BGB IC40 combo, at 0.005 µM",-26.9%
same,inhibition,"[18]; BGB IC40 combo, at 0.05 µM",-23.3%
same,inhibition,[18]; at 0.5 µM,-22.7% (inactive)
same,inhibition,"[18]; cisplatin combo, at 0.05 µM",-27.8%
same,inhibition,"[18]; cisplatin combo, at 0.5 µM",-26.2%
same,inhibition,"[18]; cisplatin combo, at 5 µM",-3.89%
same,inhibition,"[18]; measured here: 5 uM single agent, at 5 µM",-1.92%
same,inhibition,[19]; at 0.5 µM,-2.69% (inactive)
same,inhibition,[19]; [31],-23.8%
same,inhibition,[19]; [34],18.7%
same,inhibition,[19]; [35],-7.99%
same,inhibition,[20]; at 0.5 µM,-8.01% (inactive)
same,inhibition,"[20]; measured here: with BGB IC20, at 0.5 µM",-17.1%
same,inhibition,"[20]; measured here: with BGB IC20, at 5 µM",-18.2%
same,inhibition,"[20]; measured here: with cisplatin IC20, at 0.5 µM",10.6%
same,inhibition,"[20]; measured here: with cisplatin IC20, at 5 µM",-1.55%
same,inhibition,"[20]; single agent, at 5 µM",-16.5%
same,inhibition,[21]; at 0.5 µM,-47.3% (inactive)
same,inhibition,"[21]; measured here: combination with BGB at IC20, at 0.5 µM",-35.5%
same,inhibition,"[21]; measured here: combination with cisplatin at IC20, at 0.5 µM",-70.4%
same,inhibition,[22]; at 0.5 µM,-8.93% (inactive)
same,inhibition,"[22]; measured here: combo with BGB at IC20, at 0.5 µM",-16.7%
same,inhibition,"[22]; measured here: combo with cisplatin at IC20, at 0.5 µM",-5.27%
same,inhibition,[23]; at 0.5 µM,-6.42% (inactive)
same,inhibition,"[23]; measured here: inhibition with BGB combination, at 0.05 µM",-16.9%
same,inhibition,"[23]; measured here: inhibition with cisplatin combination, at 0.05 µM",-15.9%
same,inhibition,[24]; at 0.5 µM,-22.3% (inactive)
same,inhibition,[24]; [34],-20.6%
same,inhibition,[24]; [35],-15.1%
same,inhibition,[25]; at 0.5 µM,-23% (inactive)
same,inhibition,"[25]; measured here: BGB combination, at 0.5 µM",-22.6%
same,inhibition,"[25]; measured here: BGB combination, at 5 µM",-35.6%
same,inhibition,"[25]; measured here: cisplatin combination, at 0.5 µM",-26.7%
same,inhibition,"[25]; measured here: cisplatin combination, at 5 µM",-43.4%
same,inhibition,"[26]; BGB combination, concentration series, at 5 µM",-16%
same,inhibition,[26]; at 0.5 µM,-15.1% (inactive)
same,inhibition,"[26]; cisplatin combination, concentration series, at 5 µM",-31.4%
same,inhibition,[27],-16.7% (inactive)
same,inhibition,[27]; measured here: combo with BGB IC20,-24.5%
same,inhibition,[27]; measured here: combo with cisplatin IC20,-4.55%
same,inhibition,[28]; at 0.5 µM,-3.48% (inactive)
same,inhibition,"[28]; cisplatin combination, at 0.5 µM",-21.4%
same,inhibition,"[28]; cisplatin combination, at 5 µM",-13.9%
same,inhibition,"[28]; measured here: BGB IC40 combination 0.05 uM, at 0.05 µM",-20.2%
same,inhibition,"[28]; single agent, at 5 µM",-16.7%
same,inhibition,[29]; at 0.5 µM,-11.5% (inactive)
same,inhibition,"[29]; cisplatin combo, at 5 µM",1.98%
same,inhibition,"[29]; measured here: BGB IC40 combination, at 0.05 µM",-3.93%
same,inhibition,[29]; [34],15.6%
same,inhibition,"[29]; single agent, at 5 µM",-10.2%
same,inhibition,[30]; at 0.5 µM,-22.5% (inactive)
same,inhibition,[30]; [32],-20%
same,inhibition,[30]; [33],-25.8%
same,inhibition,"[30]; single agent, at 0.05 µM",-6.7%
same,inhibition,"[30]; single agent, at 5 µM",-28%
